Results filed as inconclusive are left out. A call without a number means that no potency is given here. Calls of active or inactive are those of the source. Unless noted, calls follow the shape of the full dose curve.
System: estrogen-related receptor alpha (ERRalpha) with PGC-1alpha coactivator, human
Experiment: qHTS assay to identify small molecule antagonists of the estrogen related receptor signaling pathway with the pleiotropic PPARgamma coactivator (PGC) (AID 1224821); also: nearly all actives have a fitted effect of over 50% in size
Conditions: ERR/PGC reporter cell line, luciferase, antagonist mode; series mostly up to 46.1 µM
Outline: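 Luminescent read-out (One-Glo, 30 min at room temperature) following 18 h treatment of PGC/ERR cells at 37 C with compounds delivered in DMSO. Cells had settled 6 h at 37 C/5% CO2 before dosing.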
In the case of `N#C/C(=C\c1ccc(O)c(O)c1)C(=O)Nc1ccccc1`, the Potency is reported as “inactive”.
In the case of `C=CCN1CCc2c(cc(O)c(O)c2Cl)C(c2ccccc2)C1` (stereo not given), the Potency is reported as “inactive”.
With `Oc1cc2c(cc1O)CN(C(=S)NCCc1ccc(Cl)cc1)CCC2` the Potency was “inactive”.
With `O=C1Nc2ccc(I)cc2/C1=C/c1cc(Br)c(O)c(Br)c1` the Potency was “inactive”.
With `CC(C)C[C@H](NC(=O)[C@@H](O)[C@H](N)Cc1ccccc1)C(=O)O` the Potency was 6.94 µM (active).
For `CCCCN(CC)c1nc(C)nc2c1c(C)cn2-c1c(C)cc(C)cc1C`, the Potency was 12.8 µM (active).
For `C[C@H](Cc1ccccc1)Nc1ncnc2c1ncn2[C@@H]1O[C@H](CO)C(O)[C@H]1O` (stereo not given in full), the Potency was “inactive”.
For `N#C/C(=C\c1ccc(-c2cc(Cl)ccc2Cl)o1)C(=O)Nc1cccc2ncccc12`, the Potency was “inactive”.
For `CCOC(=O)[C@H](CCc1ccccc1)N[C@@H](C)C(=O)N1[C@H](C(=O)O)C[C@H]2CCCC[C@@H]21`, the Potency was “inactive”.
With `COc1cccc2c1[C@@H]1CN(CCCCn3c(=O)[nH]c4c(sc5ncc(-c6ccccc6)nc54)c3=O)C[C@@H]1CO2` the Potency was “inactive”.
With `CN[C@H](CC(C)C)C(=O)N[C@H]1C(=O)N[C@@H](CC(N)=O)C(=O)N[C@H]2C(=O)N[C@H]3C(=O)N[C@H](C(=O)N[C@H](C(=O)O)c4cc(O)cc(O)c4-c4cc3ccc4O)[C@H](O)c3ccc(c(Cl)c3)Oc3cc2cc(c3O[C@@H]2O[C@H](CO)[C@@H](O)[C@H](O)[C@H]2O[C@H]2C[C@](C)(N)[C@H](O)[C@H](C)O2)Oc2ccc(cc2Cl)[C@H]1O` the Potency was “inactive”.
In the case of `CN(C)C(=O)[C@H](O)[C@H](Cc1ccccc1)NC(=O)c1cc2cc(Cl)ccc2[nH]1`, the Potency is reported as “inactive”.
In the case of `O=C(Nc1ccncc1)c1cc([N+](=O)[O-])ccc1Cl`, the Potency is reported as “inactive”.
With `Nc1ccc2c3c(cccc13)C(=O)NC2=O` the Potency was “inactive”.
In the case of `Cc1nn(-c2ccccc2)c(C)c1/C=N/N1CCN(Cc2ccccc2)CC1`, the Potency is reported as “inactive”.
With `NC(=Nc1ccccc1)NC(=O)c1nc(Cl)c(N)nc1N` the Potency was “inactive”.
In the case of `COC(=O)C1=C(C)NC(C)=C(C(=O)OC)C1c1cccc(NC(=O)NCCCN2CCC(c3cccc(OC)c3)CC2)c1`, the Potency is reported as 31 µM (active).
In the case of `C[C@H](Cc1ccc(O)c(O)c1)[C@@H](C)Cc1ccc(O)c(O)c1`, the Potency is reported as “inactive”.
In the case of `Cc1cc(Cl)ccc1OCCCC(=O)NO`, the Potency is reported as “inactive”.
For `CN(C)S(=O)(=O)c1ccc2c(c1)/C(=C/c1cc3c([nH]1)CCCC3)C(=O)N2`, the Potency was “inactive”.
For `CCN(CC)CCOC(=O)c1cc(Cl)c(N)cc1OC`, the Potency was “inactive”.
For `CN1CCC2(CCN3CCc4c(oc5ccccc45)C3C2)N(C)C1=O` (stereo not given), the Potency was “inactive”.
With `CCCCCCCCCCC(C)(C)C(=O)Nc1c(OC)cc(OC)cc1OC` the Potency was “inactive”.
In the case of `Cn1c(=O)c(-c2c(Cl)cccc2Cl)cc2cnc(Nc3ccc(N4CCOCC4)cc3)nc21`, the Potency is reported as “inactive”.

System: not listed separately
Experiment: qHTS assay to identify small molecule antagonists of the estrogen related receptor signaling pathway with the pleiotropic PPARgamma coactivator (PGC) cell viability counter screen (AID 1224822; active = well fitted cell-killing curve with a large enough effect in the repeat runs;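 also: viability read after 17.5 h compound exposure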)
Conditions: ERR/PGC reporter cell line viability counter screen; series mostly up to 46.1 µM
Outline: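 PGC/ERR cells rested 6 h, then compound-treated 17.5 h at 37 C. CellTiter-Fluor added for 30 min at 37 C, viability measured by fluorescence intensity.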
In the case of `C=CCN1CCc2c(cc(O)c(O)c2Cl)C(c2ccccc2)C1` (stereo not given), the Potency is reported as “inactive”.
For `Oc1cc2c(cc1O)CN(C(=S)NCCc1ccc(Cl)cc1)CCC2`, the Potency was “inactive”.
In the case of `O=C1Nc2ccc(I)cc2/C1=C/c1cc(Br)c(O)c(Br)c1`, the Potency is reported as “inactive”.
For `CC(C)C[C@H](NC(=O)[C@@H](O)[C@H](N)Cc1ccccc1)C(=O)O`, the Potency was “inactive”.
In the case of `CCCCN(CC)c1nc(C)nc2c1c(C)cn2-c1c(C)cc(C)cc1C`, the Potency is reported as 16.8 µM (active).
With `C[C@H](Cc1ccccc1)Nc1ncnc2c1ncn2[C@@H]1O[C@H](CO)C(O)[C@H]1O` (stereo not given in full) the Potency was “inactive”.
With `N#C/C(=C\c1ccc(-c2cc(Cl)ccc2Cl)o1)C(=O)Nc1cccc2ncccc12` the Potency was 14.4 µM (active).
In the case of `CCOC(=O)[C@H](CCc1ccccc1)N[C@@H](C)C(=O)N1[C@H](C(=O)O)C[C@H]2CCCC[C@@H]21`, the Potency is reported as “inactive”.
In the case of `CN[C@H](CC(C)C)C(=O)N[C@H]1C(=O)N[C@@H](CC(N)=O)C(=O)N[C@H]2C(=O)N[C@H]3C(=O)N[C@H](C(=O)N[C@H](C(=O)O)c4cc(O)cc(O)c4-c4cc3ccc4O)[C@H](O)c3ccc(c(Cl)c3)Oc3cc2cc(c3O[C@@H]2O[C@H](CO)[C@@H](O)[C@H](O)[C@H]2O[C@H]2C[C@](C)(N)[C@H](O)[C@H](C)O2)Oc2ccc(cc2Cl)[C@H]1O`, the Potency is reported as “inactive”.
In the case of `CN(C)C(=O)[C@H](O)[C@H](Cc1ccccc1)NC(=O)c1cc2cc(Cl)ccc2[nH]1`, the Potency is reported as “inactive”.
For `O=C(Nc1ccncc1)c1cc([N+](=O)[O-])ccc1Cl`, the Potency was “inactive”.
For `Cc1nn(-c2ccccc2)c(C)c1/C=N/N1CCN(Cc2ccccc2)CC1`, the Potency was “inactive”.
For `COc1cc(OC)cc(-c2cc3cnc(N)nc3nc2NC(=O)NC(C)(C)C)c1`, the Potency was “inactive”.
For `NC(=Nc1ccccc1)NC(=O)c1nc(Cl)c(N)nc1N`, the Potency was “inactive”.
For `COC(=O)C1=C(C)NC(C)=C(C(=O)OC)C1c1cccc(NC(=O)NCCCN2CCC(c3cccc(OC)c3)CC2)c1`, the Potency was 20.3 µM (active).
With `Cc1ccc(S(=O)(=O)N[C@@H](Cc2ccccc2)C(=O)CCl)cc1` the Potency was 26.6 µM (active).
With `C[C@H](Cc1ccc(O)c(O)c1)[C@@H](C)Cc1ccc(O)c(O)c1` the Potency was “inactive”.
For `CN(C)S(=O)(=O)c1ccc2c(c1)/C(=C/c1cc3c([nH]1)CCCC3)C(=O)N2`, the Potency was “inactive”.
For `CCN(CC)CCOC(=O)c1cc(Cl)c(N)cc1OC`, the Potency was “inactive”.
With `CN1CCC2(CCN3CCc4c(oc5ccccc45)C3C2)N(C)C1=O` (stereo not given) the Potency was “inactive”.
In the case of `CCCCCCCCCCC(C)(C)C(=O)Nc1c(OC)cc(OC)cc1OC`, the Potency is reported as “inactive”.

— PubChem BioAssay (Tox21)
Potency is read from the fitted curve at half-maximal effect.
